An excerpt weighted towards active compounds, which were near 3.8% of everything screened.
HepG2 tox-1 = HepG2 cytotoxicity, counter-screen for TGF-b inhibitors; hit rate 0.76% among 410,000; HepG2 CAGA-GFP viability, ATP luminescence, 18 h; Potency, µM (highest dose often 46.1 µM), most hits filed as cytotoxic
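HepG2 CAGA-GFP cells (1000/well, DMEM with 1% FBS) received compound, then TGF-beta at 500 pg/mL final, and were incubated 18 hours at 37 degrees C. Viability was read by CellTiter-Glo luminescence. Media-only wells were set as complete cell-killing and DMSO as no toxicity.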
TGFb inhibitor = inhibitors of TGF-b signaling; HepG2 CAGA-GFP TGF-b/SMAD3 reporter, GFP fluorescence, 18 h; TGF-beta stimulated, 500 pg/mL final; Potency, µM (series often up to 46.1 µM), usual class: inhibitors; hit rate 1.2% among 410,000; AID 588855; also: nearly all actives have a fitted effect of over 65% in size
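Inhibition of TGF-beta-driven CAGA-GFP reporter expression in HEPG2 cells is measured by cellular GFP fluorescence after 18 h stimulation with 500 pg/mL recombinant TGF-beta in 1% FBS medium at 37 degrees C.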
HT1080 IDH1KD tx = HT-1080 IDH1 knockdown cell toxicity (counter line); HT-1080 IDH1 knockdown viability, ATP luminescence, 48 h; Potency, µM (series often up to 46.1 µM), usual class: cytotoxic; hit rate 2% among 360,000; AID 686971
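Knockdown cells (IDH1KD HT-1080) received compounds 2 h after plating at 750 cells/well and were kept 48 h at 37 °C in 5% FBS RPMI. A CellTiter-Glo luminescence read gave % activity for curve fitting.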
ATXN viability = reduces viability in counter-screen for ATXN expression inhibitors | S2 cells (HEK-293 line with an ATXN2-luciferase reporter) viability, CellTiter-Fluor protease fluorescence, 24 h | Potency, µM (doses to about 56.7 µM), usual class: cytotoxic | hit rate 0.49% among 400,000; also: nearly all actives have a fitted effect of over 40% in size
ATXN2 expr inh = reduces ATXN2 reporter expression in HEK-293 cells. HEK-293 ATXN2-luciferase reporter, luminescence, 24 h. Potency, µM (highest dose often 57 µM), most hits filed as inhibitors. hit rate 0.72% among 360,000; also: nearly all actives have a fitted effect of over 55% in size
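qHTS (up to 57 uM final) was run with 24 h compound exposure of reporter cells at 37 °C. Each well was multiplexed: SteadyGlo luminescence measured ATXN2-luciferase expression after a fluorogenic Gly-Phe-AFC viability readout (25 uM final).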
HT1080-NT tox = kills 2HG-producing HT-1080-NT fibrosarcoma cells; hit rate 1.6% among 360,000; HT-1080-NT fibrosarcoma viability, CellTiter-Glo ATP luminescence, 48 h; Potency, µM (highest dose often 46.1 µM), hits mostly cytotoxic;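 also: NT is the 2HG producing partner of a matched IDH1 knockdown line; nearly all actives have a fitted effect of over 55% in size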
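Toxicity toward the 2HG-producing NT line was scored as %Activity, normalised to DMSO and no-cell wells, from CellTiter-Glo luminescence after 48 hours' treatment.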
TGFb CAGA inh = confirmation of TGF-b signaling inhibitors in HepG2 reporter cells; shares compounds with TGFb inhibitor; HepG2 CAGA-GFP TGF-b reporter, GFP fluorescence, 18 h; cells stimulated with TGF-beta, 500 pg/mL; Potency, µM (doses to about 46.1 µM), hits mostly inhibitors; hit rate 63% among 1,600; also: nearly all actives have a fitted effect of over 65% in size
HepG2 tox-2 = HepG2 cytotoxicity, TGF-b inhibitor counterscreen | shares compounds with TGFb inhibitor | hit rate 27% among 1,600 | HepG2 CAGA-GFP viability, ATP luminescence, 18 h; cells stimulated with TGF-beta, 500 pg/mL | AID 720535 | Potency, µM (top dose mostly 46.1 µM), usual class: inhibitors; also: nearly all actives have a fitted effect of over 70% in size
TGFb CCL64 inh = TGF-b inhibition, CCL64 orthogonal assay; hit rate 41% among 1,600; Potency, µM (series often up to 46.1 µM), most hits filed as inhibitors; shares compounds with TGFb inhibitor; CCL64 CAGA-GFP reporter, TGF-b stimulated, GFP fluorescence, 18 h; AID 720536; also: nearly all actives have a fitted effect of over 65% in size
COP TGFb inh = validation of TGF-b inhibitors in HepG2 COP promoter reporter; shares compounds with TGFb inhibitor; HepG2 COP-GFP TGF-b reporter, GFP fluorescence, 18 h; cells stimulated by added recombinant TGF-beta; Potency, µM (titrated, usually from 46.1 µM), usual class: inhibitors; hit rate 3% among 1,600; AID 720537; also: nearly all actives have a fitted effect of over 70% in size
Each line names hits and unclear results; the compound was inactive in the other large screens (follow-up assays come after a bar, where shown). Calls follow the shape of the dose curve; as a rule, active = well fitted curve in the direction sought with a large enough effect; inconclusive = small, poorly fitted or top-dose-only effect, or another doubt; inactive = no such curve, though single readings can be large; an effect the other way counts as inactive or inconclusive.

COc1ccc(C2/C=C\CN(C(=O)C3CC3)[C@H](Cc3ccccc3)C(=O)N2Cc2ccc(F)cc2)cc1 (some centres not stated)	TGFb inhibitor 10µM, HT1080 IDH1KD tx inconclusive, ATXN viability inconclusive, HT1080-NT tox inconclusive | TGFb CAGA inh inconclusive | HepG2 tox-2 inactive | TGFb CCL64 inh inconclusive | COP TGFb inh inactive
COc1cc(CNCc2cc3ccc(F)cc3nc2N2CCOCC2)cc(OC)c1OC	none (no result: HepG2 tox-1, TGFb inhibitor, HT1080 IDH1KD tx, ATXN2 expr inh, HT1080-NT tox)
COc1cc(-c2cc(C)c3cccc(OC)c3n2)cc2c1OCCN(C(=O)Cn1nc(C)cc1C)C2	none (no result: HepG2 tox-1, TGFb inhibitor, HT1080 IDH1KD tx, ATXN2 expr inh, HT1080-NT tox)
CCN(CC)C(=O)[C@H]1C[C@H](CC(=O)NCc2cccc(C(F)(F)F)c2)C(=O)N2CCc3c([nH]c4cc(-c5ccco5)ccc34)[C@]12C	TGFb inhibitor 10µM, HT1080 IDH1KD tx inconclusive, ATXN viability inconclusive, ATXN2 expr inh inconclusive, HT1080-NT tox inconclusive | TGFb CAGA inh 9.2µM | HepG2 tox-2 16µM | TGFb CCL64 inh 12µM | COP TGFb inh inactive
CCN(CC)C(=O)[C@H]1CC(CC(=O)NCc2cccc(C(F)(F)F)c2)C(=O)N2CCc3c([nH]c4ccc(OC)cc34)[C@]12C (some centres not stated)	TGFb inhibitor 8.9µM, ATXN viability inconclusive, ATXN2 expr inh inconclusive | TGFb CAGA inh 33µM | HepG2 tox-2 inactive | TGFb CCL64 inh inconclusive | COP TGFb inh inactive
O=C(c1ccc(Cl)cc1)C(CN1CCCCC1)c1ccccc1 (configuration not stated)	HepG2 tox-1 5.6µM, TGFb inhibitor 5.6µM, HT1080 IDH1KD tx 2.6µM, ATXN2 expr inh inconclusive, HT1080-NT tox 5.8µM (no result: ATXN viability) | TGFb CAGA inh 13µM | HepG2 tox-2 18µM | TGFb CCL64 inh 2.3µM | COP TGFb inh inconclusive
CC1(C)CC(=O)c2cc(-c3nc(-c4ccc(Cl)cc4)cs3)c(=O)n(-c3ccc(Cl)cc3)c2C1	none (no result: HT1080 IDH1KD tx, HT1080-NT tox)
COc1ccc2[nH]c3c(c2c1)CCN1C(=O)C(CC(=O)NCCC2=CCCCC2)C[C@H](C(=O)N2CCCCC2)[C@@]31C (some centres not stated)	TGFb inhibitor 7.9µM | TGFb CAGA inh inconclusive | HepG2 tox-2 inactive | TGFb CCL64 inh inactive | COP TGFb inh inactive
O=C1Nc2ccccc2N=C(c2ccc3c(c2)OCO3)C1N(C(=O)c1ccnc2ccccc12)c1ccccc1 (configuration not stated)	TGFb inhibitor 16µM, HT1080 IDH1KD tx inconclusive, ATXN viability inconclusive, HT1080-NT tox inconclusive | TGFb CAGA inh 23µM | HepG2 tox-2 inactive | TGFb CCL64 inh inconclusive | COP TGFb inh inactive
COc1ccccc1Cc1c(-c2ccc(F)cc2)nc2ccc(Br)cn12	TGFb inhibitor 10µM, HT1080 IDH1KD tx inconclusive, ATXN viability inconclusive, HT1080-NT tox inconclusive | TGFb CAGA inh inconclusive | HepG2 tox-2 inconclusive | TGFb CCL64 inh inconclusive | COP TGFb inh inactive
Cc1cc(C)cc(N2CC(c3nc(-c4ccccc4C)no3)CC2=O)c1 (configuration not stated)	TGFb inhibitor inconclusive (no result: HT1080 IDH1KD tx, HT1080-NT tox)
CN(Cc1ccccc1)S(=O)(=O)c1ccc(NC(=S)NC(=O)C2CCCCC2)cc1	TGFb inhibitor 13µM | TGFb CAGA inh 33µM | HepG2 tox-2 inconclusive | TGFb CCL64 inh inactive | COP TGFb inh inactive

Compound activity (PubChem)
